Screening results (PubChem BioAssay)
CHRM1 antagonist = human CHRM1 antagonism; P11229; CHO-K1 hM1, Fluo-8 calcium fluorescence, ACh EC80 antagonist; inhibition, % at 3 µM; 360,000 tested, 1.3% active;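 active = percent inhibition above its own plate's cutoff, namely the mean of that plate's compound wells plus 3 SD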;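 note: peak over basal fluorescence ratio during 140 s after agonist addition; 0% = ACh EC80 plus DMSO and 100% = DMSO alone without agonist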
Target sequence (P11229 whole entry, looked up): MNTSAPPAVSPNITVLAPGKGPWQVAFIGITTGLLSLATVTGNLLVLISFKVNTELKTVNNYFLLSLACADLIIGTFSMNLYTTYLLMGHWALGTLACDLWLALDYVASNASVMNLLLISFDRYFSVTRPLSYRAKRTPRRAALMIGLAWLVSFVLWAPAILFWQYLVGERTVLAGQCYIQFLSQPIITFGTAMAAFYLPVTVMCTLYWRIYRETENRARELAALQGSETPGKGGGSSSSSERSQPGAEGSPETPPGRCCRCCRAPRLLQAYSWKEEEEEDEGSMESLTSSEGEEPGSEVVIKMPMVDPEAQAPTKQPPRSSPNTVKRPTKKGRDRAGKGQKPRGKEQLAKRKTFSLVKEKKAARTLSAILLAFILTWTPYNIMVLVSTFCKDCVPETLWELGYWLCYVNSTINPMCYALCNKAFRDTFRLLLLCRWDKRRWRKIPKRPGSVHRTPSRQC
M1 PAM = potentiates human M1 receptor response to acetylcholine; 360,000 tested, 0.088% active; activation, % at 3 µM; CHO-K1 hM1, Fluo-8 calcium fluorescence, ACh EC20; 0% = ACh EC20, 100% = maximal ACh; AID 588819; in the data active = activation above about 19%, passing the limit was not always enough
M1 ag = agonists of human M1 muscarinic receptor; P11229; CHO-K1 hM1, Fluo-8 calcium fluorescence, agonist mode; 0% DMSO, 100% acetylcholine EC100; activation, % at 3 µM; 360,000 tested, 0.33% active; AID 588814;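 active = activation above the run's mean compound activation plus 3 SD, cut at about 16% in these data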;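 note: peak over basal fluorescence ratio within a 140 s kinetic read after compound addition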
M1 ag parental = counter-screen for M1 agonists: effect in parental CHO-K1 cells; Fluo-8 calcium fluorescence; scaled to maximal ATP response, vehicle zero; activation, % at 3 µM; 360,000 tested, 0.48% active; AID 602248; in the data active = activation above about 15%;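 note: untransfected CHO-K1 host cells lacking M1 receptor as counterscreen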
CHO-K1 Ca PAM = M1 PAM counterscreen hit in parental CHO-K1 cells; AID 602247; activation, % at 3 µM; ATP EC20, Fluo-8 calcium fluorescence; 0% at ATP EC20, 100% at ATP max; 360,000 tested, 0.02% active;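 active = activation above the run cutoff, the mean activation of all test compounds plus 3 SD, cut at about 40% in these data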;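 note: peak over basal fluorescence ratio in a 140 s read after ATP addition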
CHO-K1 Ca antag = nonselective inhibitor or artifact in parental CHO-K1 cells; ATP-induced calcium, Fluo-8 fluorescence; inhibition, % at 3 µM; 360,000 tested, 0.6% active; AID 602250;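 active = inhibition above a per-plate cutoff, the plate's mean sample inhibition plus 3 SD, cut at about 24% in these data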;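 note: 0% = DMSO plus EC80 ATP and 100% = DMSO alone without ATP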
Active calls of the source: *; . = not tested or not shown; + = active, no number; ! = repeats disagree. Most compounds without a hit are left out; they make up all but 2.4% or so of the library.

SMILES | CHRM1 antagonist | M1 PAM | M1 ag | M1 ag parental | CHO-K1 Ca PAM | CHO-K1 Ca antag
CC1CN(c2ccc(S(=O)(=O)N3CCCC3)cn2)CC(C)O1 (stereo not given) | -24 | 2 | -6 | 0 | -1 | -4
Cc1ccc2c(c1)CCCN2CC(=O)Nc1cc(S(=O)(=O)N2CCCC2)ccc1Cl | -9 | -5 | -8 | 0 | -3 | -14
Cc1ccc(C)c(N2CCN(C(=O)CCS(=O)(=O)c3ccc4c(c3)NC(=O)CO4)CC2)c1 | 22 | -10 | 6 | 17* | 3 | -3
CN1CCN(C2=Cc3ccccc3Sc3cc(F)ccc32)CC1 | 80* | -20 | -4 | 1 | 17 | -8
O=C(CCNS(=O)(=O)c1ccc(Br)s1)NCc1ccc(F)cc1 | 6 | -5 | -5 | 0 | -16 | 29*
Cc1ccc(C(=O)NNC(=S)NC(=O)c2ccc(Cl)cc2)cc1 | 45* | -38 | 98* | 102* | -19 | 9
CC(NC(=O)COC(=O)c1ccccc1F)C1CC2CCC1C2 (stereo not given) | -3 | 7 | -4 | 0 | -9 | -10
CCOc1ccccc1OCC(=O)OCC(=O)c1c(N)n(CC(C)C)c(=O)n(C)c1=O | 28* | -18 | 1 | 17* | -7 | 11
COc1cccc(S(=O)(=O)Nc2cccc(C(=O)N3CCOCC3)c2)c1 | 54* | -21 | -7 | 1 | 16 | -6
Cc1ccc(OCC(=O)N/N=C2/SCC(=O)N2Cc2ccccc2)cc1 | -6 | 1 | -2 | 0 | -15 | 25*
CCCn1nc(C(=O)NNC(=O)CCCOc2ccc(C)cc2)c2ccccc2c1=O | -5 | 6 | -5 | -1 | -12 | -6
CC(=O)c1cn(CCOc2cc(C)ccc2C)c2ccccc12 | 26* | -10 | 2 | 5 | 5 | 14
CCc1nc(N)nc(N)c1-c1ccc(N(C)Cc2ccccc2)c([N+](=O)[O-])c1 | 95* | -30 | 6 | 9 | 6 | -11
CSc1nc(N)nc(C2CC2)n1 | 10 | -4 | -3 | 1 | 6 | -3
CCCOc1ccc(C(=O)N2CCCC2C(=O)O)cc1 (stereo not given) | -24 | 28* | 3 | 0 | 14 | -31
COc1ccc(CN2C(=O)c3cccc4cccc(c34)C2c2nc3ccccc3[nH]2)cc1 (stereo not given) | . | . | . | -1 | 2 | -10
Cc1ccc(NC(=O)COC(=O)c2ccc(Cl)nc2)cc1S(=O)(=O)N1CCCCC1 | 5 | 7 | 7 | 1 | -21 | 9
CCN=C(Nc1cccc(F)c1)SC1CC(=O)N(c2ccc(OC)cc2)C1=O (stereo not given) | 21 | -16 | -4 | 8 | 2 | -2
CCCN(C(=O)CSCc1ccccc1C)c1c(N)n(Cc2ccccc2)c(=O)[nH]c1=O | -27 | 26* | 5 | 1 | 11 | -12
CCCCNc1c([N+](=O)[O-])c(=O)n(C)c2ccccc12 | 7 | -2 | -4 | 1 | 26 | -15
CCCn1ncc(C(=O)NC2CCCN(Cc3ccc(Cl)cc3)C2)c1C (stereo not given) | 0 | 2 | -5 | 1 | 11 | -5
CC1(C)N=C(N)N=C(N)N1CCCCc1ccccc1 | 52* | -27 | -8 | 2 | 1 | -4
Cc1ccccc1Cc1c(C)nc2nc(SCC(=O)NCCCN3CCCCC3)nn2c1C | 51* | -31 | -13 | 0 | 0 | -2
Cc1cccc(CCNCc2c(C(=O)O)c(C)n(-c3ccccc3)c2C)c1 | -20 | 14 | -5 | 0 | -11 | 3
O=C(NCc1ccccc1)N1CCN(CCO)CC1 | -10 | 4 | -3 | 0 | 6 | 3
SMILES | CHRM1 antagonist | M1 PAM | M1 ag | M1 ag parental | CHO-K1 Ca PAM | CHO-K1 Ca antag
CN(CCOc1ccc(Cl)cc1)C(=O)c1cccc(S(=O)(=O)N2CCN(Cc3ccccc3)CC2)c1 | 40* | -15 | 0 | 13 | -12 | 11
CC(=O)NCCC(=O)N(Cc1ccccc1)c1nc2c(C)cccc2s1 | -5 | 5 | -2 | 0 | 13 | -2
CCN1CCc2nc3ccccc3c(C(=O)Nc3ccc(NC(C)=O)cc3)c2C1 | -15 | 17 | -1 | 3 | 22 | -9
Cc1[nH]c2ccccc2c1C(=O)C(=O)NCCOc1ccccc1 | -1 | 1 | -3 | 4 | -7 | -10
Cc1noc(C(C)C)c1C(=O)Nc1ccc(-c2nnc3n2CCCCC3)cc1 | 33* | -16 | -9 | 0 | 5 | -9
CCOC(=O)C1CCCN(C(=O)c2cc(-c3ccco3)nc3ccccc23)C1 (stereo not given) | -12 | -5 | 25* | 2 | 15 | -15
CCCC(=O)NC(=S)N1CCN(c2ccc([N+](=O)[O-])cc2)CC1 | 11 | -7 | -4 | 0 | -11 | 25*
CC(C)C[C@H]1CN=C(Nc2ccccc2)N1CCc1ccc(F)cc1 | 25 | -32 | 50* | 64* | -17 | 23
O=C(Nc1ccc(OC(F)(F)F)cc1)N1CCc2nc(NCc3cccc(Oc4ccccc4)c3)ncc2C1 | 43* | -26 | 0 | 10 | -10 | 17
Cc1c(N(C)S(=O)(=O)c2cc(C(=O)N3CCCC3)ccc2Cl)c(=O)n(-c2ccccc2)n1C | -10 | 9 | -5 | 1 | 8 | -5
NC(COCc1ccccc1)c1csc(Nc2ccc(C(=O)c3ccccc3)cc2)n1 (stereo not given) | -1 | 0 | 7 | 5 | 8 | 2
NNC(=O)CS(=O)(=O)CS(=O)(=O)CC(=O)NN | -2 | 2 | -1 | -1 | -20 | 72*
N#CC(C#N)=C1C=C2C=C(N3CCCCCC3)CCC2CC1 (stereo not given) | 102* | -33 | + | 939* | -14 | 102*
C=CCn1c(SCC(=O)Nc2nc(C)cs2)nnc1C(C)NC(=O)c1ccccc1Cl (stereo not given) | 47* | -9 | -3 | 1 | 18 | -4
CC(=O)c1c(O)cc(=O)oc1-c1ccc(C)cc1 | -8 | 6 | -3 | 0 | 9 | -5
CCN1CCCC1CNC(=O)c1ccc(Sc2ccc(F)cc2)c([N+](=O)[O-])c1 (stereo not given) | 100* | -26 | -7 | 1 | 7 | -4
NNC(=O)CCN1CCN(C(c2ccccc2)c2ccccc2)CC1 | 61* | -16 | -7 | 0 | 14 | -15
Cc1cccc(S(=O)(=O)NC(=O)C2(C)CCN2C(=O)Cc2cc(F)ccc2F)c1 (stereo not given) | 102* | 13 | -10 | 0 | 10 | -7
CC(=O)NCCC(=O)N(C)CC1CCN(CCc2cccc(C(F)(F)F)c2)CC1 | -3 | 0 | -5 | 0 | 7 | -3
COc1cccc(N(C(=O)c2ccco2)C(C(=O)NC2CCCC2)c2cccnc2)c1 (stereo not given) | 15 | -3 | 0 | 0 | -7 | 24*
